The source of these data is publication PMC5540273 (PLoS ONE, 2017).

Some test systems named below: CSNK1G1; CSNK1G2; CSNK1G3; CSNK2A1; CSNK2A2; DAPK1; DAPK2; DAPK3; DDR1; DDR2; DMPK; DYRK1A.
Settings in all cases: concentration: 1 μM, replicates: in singlicate; n = 1
The subject of a further assay is T1, CTK.
T1 construct: gene MATK

In another assay the test system is T2, DCAMKL1.
T2 construct: gene DCLK1

A further assay deals with T3, DCAMKL2.
T3 construct: gene DCLK2

For a further assay, the system named is T4, DCAMKL3.
T4 construct: gene DCLK3

The test system of another assay is T5, DLK.
T5 construct: gene MAP3K12

The test system of another assay is T6, DMPK2.
T6 construct: gene CDC42BPG

The subject of another assay is T7, DRAK1.
T7 construct: gene STK17A

In the next assay the test system is T8, DRAK2.
T8 construct: gene STK17B
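Note: KINOMEscan kinase panel screen.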

In the case of `COc1cccc2c(-c3ccncc3)c(-c3ccc(F)cc3)nn12` [GW468513], the “%Inh” value in the assay on CSNK1G1 came to 10%; in the assay with CSNK1G2 it was 14%; in the assay on CSNK1G3, 31%; in the assay on CSNK2A1, 11%; with CSNK2A2, 12%; with CTK, 8%. The “%Inh” value with DAPK1 amounted to 0%; with DAPK2, 0%; in the assay with DAPK3, 21%; in the assay with DCAMKL1, 0%; with DCAMKL2, 0%; in the assay with DCAMKL3 it was 0%. For the same compound, the “%Inh” value in the assay with DDR1 amounted to 96.2%; with DDR2 it was 90%; with DLK it was 46%; with DMPK2, 98.9%; in the assay on DMPK it was 0%; in the assay on DRAK1 it was 0%. In addition, the “%Inh” value in the assay on DRAK2 stood at 0%; in the assay with DYRK1A, 15%.

Take `O=C(Nc1n[nH]c2cc(-c3cccs3)ccc12)C1CC1` [SB-731284]: the “%Inh” value in the assay on CSNK1G1 is 0%; with CSNK1G2 it was 0%; with CSNK1G3, 0%; in the assay on CSNK2A1 it was 62%; in the assay on CSNK2A2, 80%; in the assay on CTK, 45%. For the same compound, the “%Inh” value worked out at 12% in the assay with DAPK1; 2% in the assay on DAPK2; 3% in the assay with DAPK3; 12% in the assay with DCAMKL1; 3% with DCAMKL2; 0% in the assay with DCAMKL3. Also, the “%Inh” value in the assay on DDR1 amounted to 10%; with DDR2, 23%; in the assay on DLK, 26%; with DMPK2, 0%; with DMPK, 0%; with DRAK1 it was 14%. The “%Inh” value with DRAK2 was found to be 12%; with DYRK1A, 15%.

As to `CCn1c(-c2nonc2N)nc2c(-c3ccccc3)ncc(OCCCN)c21.O=C(O)C(F)(F)F.O=C(O)C(F)(F)F` [GSK260205], the “%Inh” value was determined as 10% in the assay with CSNK1G1; 0% with CSNK1G2; 29% in the assay with CSNK1G3; 22% with CSNK2A1; 31% in the assay with CSNK2A2; 0% with CTK. In addition, the “%Inh” value in the assay with DAPK1 is reported as 10%; in the assay with DAPK2 it was 2%; in the assay with DAPK3 it was 25%; in the assay with DCAMKL1, 0%; in the assay on DCAMKL2, 9%; with DCAMKL3, 70%. Moreover, the “%Inh” value with DDR1 is listed as 26%; with DDR2 it was 31%; in the assay with DLK, 0%; in the assay on DMPK2 it was 100%; in the assay with DMPK, 0%; in the assay with DRAK1 it was 5%. Further, the “%Inh” value in the assay on DRAK2 is given as 2%; with DYRK1A it was 23%.
